Data: PubChem BioAssay (Tox21)
Results filed as inconclusive are left out. A call without a number means that no potency is given here. Calls of active or inactive are those of the source. The call rests on the fitted dose curve; in most records, active means well fitted activation curve with a large enough effect in the repeat runs; inconclusive means weak or mixed curves; inactive means no such curve, though single readings can be large or run the other way.

Experiment: qHTS assay to identify small molecule agonists of the estrogen related receptor signaling pathway with the pleiotropic PPARgamma coactivator (PGC) (AID 1224823)
Conditions: ERR/PGC reporter cell line, luciferase agonist mode; series mostly up to 46.1 µM
Source text: National Center for Advancing Translational Sciences [NCATS]
NIH Chemical Genomics Center [NCGC]
U.S. Environmental Protection Agency [EPA]
National Institutes of Environmental Health Sciences [NIEHS]
National Toxicology Program [NTP]
Estrogen related receptors (ERRs), the first orphan nuclear receptors discovered, play an important role in the control of cellular energy metabolism. ERRs are required for high-energy production in response to the environmental challenges. The pleiotropic PPARgamma coactivator (PGC) is a major partner of ERR and a key regulator in energy homeostasis. Together they have been implicated in the etiology of metabolic disorders such as Type 2 diabetes and metabolic syndrome. ERR-alpha was also identified as an adverse marker for breast cancer progression; ERR-alpha-positive tumors have a poor prognosis. To screen and to identify environmental compounds that perturb the PGC/ERR signaling pathways could provide valuable information for potential therapeutic or preventive measures in the treatment of metabolic disease. For identifying PGC/ERR agonists, PGC/ERR cell line (provided by NTP) has been used to screen LOPAC library.
The PGC/ERR cells were dispensed at 2,000 cells/5 ul/well in 1536-well white plates using a Multidrop dispenser. After the assay plates were incubated at a 37 C/5% CO2 incubator for 6 hours, 23 nL of compounds dissolved in DMSO, positive and negative controls or DMSO only was transferred to the assay plate by a pin tool. The plates were incubated at 37 C for 18 hours. 4 ul/well of One-Glo reagent was added into the assay plates using a Flying Reagent Dispenser. After 30 min incubation at room temperature, the luminescence intensity in the plates was measured using a ViewLux plate reader.
Potency means the concentration at half of the fitted maximal effect.

SMILES | Potency
NC[C@H]1O[C@@H](n2cnc3c(N)ncnc32)[C@H](O)[C@@H]1O | inactive
N[C@H](CCCP(=O)(O)O)C(=O)O | inactive
NCCS(=O)O | inactive
Nc1ccc2c3c(cccc13)C(=O)NC2=O | inactive
N[C@@H](CCC(=O)N[C@H](CSN=O)C(=O)NCC(=O)O)C(=O)O | inactive
CN1C2CCC1CC(OC(c1ccccc1)c1ccccc1)C2 (stereo not given) | inactive
C[N+](C)(C)CC=O | inactive
N=C(N)c1ccc(N)cc1 | inactive
COc1ccc(-c2cc(=O)c3c(O)c(OC)c(OC)cc3o2)cc1O | inactive
Nn1nnc2ccccc21 | inactive
CSc1nc(N)c2ncn([C@@H]3O[C@H](COP(=O)(O)OP(=O)(O)O)C(O)[C@H]3O)c2n1 (stereo not given in full) | inactive
N=C(N)SCCN | inactive
Cn1cc(C(=O)OCC2CCN(CCNS(C)(=O)=O)CC2)c2ccccc21 | inactive
CCCOC(=O)c1ccc(O)cc1 | inactive
O=C(O)/C(=C/c1c(C(=O)O)[nH]c2cc(Cl)cc(Cl)c12)c1ccccc1 | inactive
N=c1ccn2c(n1)O[C@H]1C(O)[C@@H](CO)O[C@H]12 (stereo not given in full) | inactive
COc1cc2nc(N3CCCN(C)CC3)nc(NC3CCN(Cc4ccccc4)CC3)c2cc1OC | inactive
CN1C2CCC1CC(OC(=O)C(O)c1ccccc1)C2 (stereo not given) | inactive
COc1cc(C(O)C(=O)O)ccc1O (stereo not given) | inactive
Cc1cccc(C#Cc2ccccc2)n1 | 9.44 µM (active)

SMILES | Potency
C=CC[C@H](N)C(=O)O | inactive
COC(=O)C(C)(N)Cc1ccc(O)cc1 (stereo not given) | inactive
O[Si](CCCN1CCCCC1)(c1ccc(F)cc1)C1CCCCC1 (stereo not given) | inactive
COc1ccccc1CNCCCCCCNCCCCCCCCNCCCCCCNCc1ccccc1OC | inactive
C[C@@H](c1ncncc1F)[C@](O)(Cn1cncn1)c1ccc(F)cc1F | inactive
Nc1nc(Nc2ccccc2)nc2c1ncn2[C@@H]1O[C@H](CO)C(O)[C@H]1O (stereo not given in full) | 1.44 µM (active)
CCN(CC)CCNC(=O)c1ccc(NS(C)(=O)=O)cc1 | inactive
NC(=Nc1ccccc1)NC(=O)c1nc(Cl)c(N)nc1N | inactive
OC[C@H]1O[C@@H](n2cnc3cncnc32)[C@H](O)[C@@H]1O | inactive
CC(C)c1ccc2c(c1)c(SC(C)(C)C)c(CC(C)(C)C(=O)O)n2Cc1ccc(Cl)cc1 | inactive
CCc1ccc2c(-c3cccc(Cl)c3)nc(=O)n(CC)c2n1 | inactive
O=C(O)C1CCCNC1 (stereo not given) | inactive
CCCn1c(=O)c(C)cn2nc(N)nc12 | inactive
CCCCCC(O)CCCC(=O)O (stereo not given) | inactive
NC(N)=NC(N)=Nc1cccc(Cl)c1 | inactive
COc1ccc(CCN(C)CCc2ccc(OC)c(OC)c2)cc1OC | inactive
CC1C(=O)N(C)C(=O)c2nc[nH]c21 (stereo not given) | inactive
NC(N)=NC(=O)c1nc(Cl)c(N2CCCCCC2)nc1N | inactive
NC(N)=NC(N)=Nc1ccccc1 | inactive
Nc1nc(OCC2CCCCC2)c2[nH]cnc2n1 | inactive
